NS1 inh = qHTS Assay for Inhibitors of Influenza NS1 Protein Function | Potency, µM (highest dose often 46.1 µM), without a hit: at the highest dose activity, positive = more growth | 270,000 tested, 0.4% active | AID 2326, 2010; calls by dose curve; also: potency is read from the fitted curve at half-maximal effect; actives are rising curves; nearly all actives have a fitted effect of over 50% in size
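In this qHTS, NS1 from influenza A is expressed in budding yeast, where it slows growth. Cells are switched from glucose to 2% galactose medium (pH 6.0, -URA), treated with compound, and growth recovery is read at OD600.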
SARS PLP yeast = qHTS of Yeast-based Assay for SARS-CoV PLP | AID 485353, 2010 | Potency, µM (titrated, usually from 32.9 µM), without a hit: at the highest dose activity, positive = growth rescue, most hits filed as activators | 330,000 tested, 0.19% active | S. cerevisiae expressing SARS-CoV PLpro, growth rescue; calls by dose curve; also: potency is read from the fitted curve at half-maximal effect; 0% is about no effect; nearly all actives have a fitted effect of over 55% in size
Shiga inhibitor = A qHTS for Small Molecule Inhibitors of Shiga Toxin; 290,000 tested, 9.2% active; Vero cells, Shiga toxin protein synthesis inhibition reporter; inhibition, % at 38.7 µM; in the data active = inhibition mostly above about 28%, no sharp cut-off; inactive = mostly below about 43%; also: 0% is about no effect
Pf growth 96h = Primary qHTS for delayed death inhibitors of the malarial parasite plastid, 96 hour incubation | P. falciparum luciferase reporter growth, 96 h | Potency, µM (top dose mostly 28.7 µM), for inactives: at the top dose activity change, negative = inhibition, hits mostly inhibitors | 320,000 tested, 6.9% active | AID 504834, 2011; also: potency is read from the fitted curve at half-maximal effect; % is scaled to controls: 0 for no effect and ±100 for the full control effect
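Parasite growth measured via integrated firefly luciferase reporter in P. falciparum. Infected erythrocytes at 2% hematocrit, 0.05% parasitemia final were treated 96 hours at 37 C under 5% CO2, and luminescence was read.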
Pf growth 48h = Primary qHTS for delayed death inhibitors of the malarial parasite plastid, 48 hour incubation; P. falciparum luciferase growth in erythrocytes, 48 h; Potency, µM (series often up to 28.7 µM), without a hit: at the top dose activity change, negative = inhibition, most hits filed as inhibitors; 310,000 tested, 5.9% active; also: potency is read from the fitted curve at half-maximal effect; % is scaled to controls: 0 for no effect and ±100 for the full control effect
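A one-generation exposure of luciferase-tagged malaria parasites in RPMI 1640/Albumax erythrocyte culture, 37 C and 5% CO2. Inhibition is inferred from decreased luminescence after adding detection reagent.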
CHX counter = Cycloheximide Counterscreen for Small Molecule Inhibitors of Shiga Toxin. AID 2314, 2010. max response, %. 300,000 tested, 12% active. cell reporter, cycloheximide protein synthesis inhibition counterscreen; in the data active = max response mostly above about 13%, no sharp cut-off; inactive = mostly below about 14%; also: read at 38.3 µM for the half of the compounds with a filed dose; 0% is about no effect
The depositor's hits bear a star; i = inactive; ? = inconclusive; / = no result shown. Most compounds without a hit are left out; they make up all but 21% or so of the library. Unless noted, calls follow the shape of the dose curve; as a rule, active = well fitted inhibition curve with a large enough effect; inconclusive = small, poorly fitted or top-dose-only effect, or another doubt; inactive = no such curve, though single readings can be large or run the other way.

SMILES | NS1 inh | SARS PLP yeast | Shiga inhibitor | Pf growth 96h | Pf growth 48h | CHX counter
c1ccc(-c2cc3c(-n4cccc4)ncnc3o2)cc1 | -7.2% | -3.2% | 101.9* | 27.4% | 35.6% | 68.9*
CCN(CC(=O)Nc1ccc2c(c1)OCCO2)CC(=O)Nc1ccc2c(c1)OCO2 | / | 2.6% | 20.8 | -35.5% | ? | 15.4
COc1ccc(NC(=O)c2oc3ccccc3c2NC(=O)c2ccc(OC)c(OC)c2)c(OC)c1 | -7.7% | / | / | / | / | /
COc1cc(C(=O)/C=C/c2cccnc2)ccc1O | -0.9% | -2.3% | 27.4 | 0.0% | 0.0% | 16.4*
Brc1ccccc1-c1csnn1 | 12.7% | 2.7% | 19.7 | 26.4% | 10.0% | -3.6
CC(Sc1nncn1C)C(=O)Nc1nnc(C(C)C)s1 (stereo not drawn) | -12.4% | 0.8% | 7.3 | 19.4% | 30.0% | -0.9
COc1ccc(Nc2nc(-c3ccccc3)nc3ccccc23)cc1 | -49.8% | -10.9% | -2.4 | ? | ? | -1.2
CC(=O)Nc1ccc(SCC(=O)Nc2ccccc2N2CCOCC2)cc1 | / | -1.4% | / | / | / | /
COc1ccc(-c2csc3nc(C)nc(N4CCCCC4)c23)cc1OC | / | -2.9% | 27.6 | 4.65µM* | ? | 7.4
CC(C)(C)c1ccc(/C=C/C(=O)c2ccc(NC3=NCCCS3)cc2)cc1 | 11.5% | -131.7% | 78.3* | ? | 16.5µM* | 30.9*
COCCNc1cc(C)nc2c(-c3ccccc3OC)c(C)nn12 | -1.4% | -3.1% | -11.1 | 2.33µM* | -2.1% | -1.5
CN(C(=O)COC(=O)c1cccc(S(=O)(=O)N2CCCCC2)c1)C1CCS(=O)(=O)C1 (stereo not drawn) | / | / | / | 2.2% | 2.7% | /
COC(=O)c1cc(OC)c(OC)cc1NC(=O)c1oc2ccccc2c1C | -1.4% | / | / | / | / | /
COc1ccc2cc(C(=O)C3CCCN(C(=O)C4=NN(C)C(=O)CC4)C3)ccc2c1 (stereo not drawn) | -4.3% | 1.5% | 2.5 | 5.22µM* | 0.4% | 20.5*
COC(=O)CN(c1nc(C)c(Br)c(OC)n1)S(=O)(=O)c1ccccc1 | -27.2% | -10.1% | -5.7 | 216.5% | ? | -1.4
CNC(=S)N1N=C(c2ccc(OC)cc2)CC1c1ccccc1Cl (stereo not drawn) | -9.4% | -2.6% | 17.9 | ? | ? | 7.5
Cc1cc(C(=O)Nc2c(C)nn(Cc3c(Cl)cccc3Cl)c2C)no1 | 6.6% | -0.7% | 7.4 | 0.6% | 36.0% | 0.5
Cc1[nH]c(SCC(=O)c2c(N)n(C)c(=O)n(C)c2=O)nc1Cc1ccccc1 | / | 0.5% | / | / | / | /
Cc1ccc(C2=NNC3(CCOC(C)(C)C3)S2)cc1 (stereo not drawn) | -6.7% | -2.1% | 54.1* | ? | 62.7% | 36.9*
COc1ccc(O)c(-c2cc(-c3ccccc3Cl)[nH]n2)c1 | -137.1% | -32.1% | 33.2* | -12.5% | ? | 25.7*
CNC(=O)N(C1=NCC(C)(C)S1)c1ccc(F)c(Cl)c1 | -89.1% | 7.9% | 1.0 | 7.38µM* | / | -5.4
COc1ccc(-c2nc(-c3ccc(Br)o3)no2)cc1OC | -70.9% | -7.8% | 35.4* | ? | 74.6% | 19.0*
COc1cccc(CN(C)CC(=O)Nc2ccccc2C(=O)Nc2ccccc2)c1OC | / | 0.0% | 17.2 | ? | ? | 13.5
CCc1cccc(C)c1NC(=O)CSc1nnc(CCCOc2ccc(Cl)cc2Cl)n1C | -20.7% | -2.9% | -18.4 | -26.3% | ? | -6.7
COc1ccc(C(C#N)c2ccc(=O)[nH]n2)cc1 (stereo not drawn) | 0.9% | 0.6% | 2.2 | 22.6% | 4.0% | -0.9
SMILES | NS1 inh | SARS PLP yeast | Shiga inhibitor | Pf growth 96h | Pf growth 48h | CHX counter
Cc1oc2c(c1C(=O)NCc1cccnc1)C(=O)c1ccccc1C2=O | 2.0% | -2.8% | 8.9 | 0.147µM* | ? | 2.6
O=C(NCc1ccccc1)C(c1c(F)cccc1Cl)N(C(=O)c1csnn1)C1CC1 (stereo not drawn) | -5.6% | -14.8% | -5.6 | 26.1% | ? | -1.1
CC1=NN(c2ccc(S(=O)(=O)O)cc2)C(=O)/C1=C\c1ccc(Cl)cc1 | -0.1% | / | / | / | / | /
Cc1ccc(S(=O)(=O)Nc2cccc(C(=O)NCC(c3ccco3)N3CCCC3)c2)cc1F (stereo not drawn) | / | -12.6% | / | ? | ? | /
COc1ccc(CCNC(=O)CCC2COc3ccccc3O2)cc1OC (stereo not drawn) | -0.9% | -2.0% | -15.0 | -4.8% | 14.0% | 6.1
Cc1nn(C)cc1C1C(C#N)=C(N)N(c2ccc(F)c([N+](=O)[O-])c2)C2=C1C(=O)CCC2 (stereo not drawn) | 11.9% | 9.1% | -4.3 | 9.28µM* | ? | -0.9
COc1ccc(-c2c(-c3cc(OC)cc(OC)c3)n(C)c3ccc(-c4cnc(N)nc4)cc23)cc1 | / | 0.1% | / | / | / | /
CC1CCN(CCCNC(=O)C2CC(=O)N(C3CCCCCC3)C2)CC1 (stereo not drawn) | 2.0% | 1.2% | -2.9 | 52.7% | 3.7% | -0.8
CC1CCCC(C)N1CC(O)COc1c(F)cc(Br)cc1F (stereo not drawn) | 4.4% | 7.4% | 8.8 | ? | 10.4µM* | 4.6
CC(CN1CCOCC1)OC(=O)c1cccc(Br)c1 (stereo not drawn) | -1.2% | -5.8% | 20.7 | -22.1% | / | -2.1
N#CC1=C(N)C(C#N)(C#N)[C@H](c2ccncc2)[C@H]2CN(C(=O)OCc3ccccc3)CC=C12 | 18.8% | -10.2% | 1.6 | ? | 10.4µM* | -1.0
Clc1ccc(N=C2SCC3CCCCN23)cc1 (stereo not drawn) | -7.7% | -12.7% | 76.6* | 38.6% | 109.9% | 70.1*
CCOc1ccc(CNC(=O)c2cccc(NC(=O)C3=C(C)OCCS3)c2)cc1 | -15.1% | 5.4% | 7.8 | ? | ? | 17.2*
COc1ccc(/C(C)=N/Nc2nc3ccccc3nc2C)cc1OC | -8.1% | -0.1% | 57.4* | ? | 11.3% | 33.6*
O=C(COC(=O)/C=C/c1cccc(Cl)c1)NC1CC1 | / | 6.7% | / | ? | 18.5% | /
O=C(Nc1cccc(C(=O)O)c1)/C(=C\c1ccc2c(c1)OCO2)NC(=O)c1ccc(Br)o1 | / | 0.3% | 45.4* | -4.7% | 150.9% | 16.4*
COC(=O)C1=C(CN2CCSCC2)NC(=O)NC1c1cc(C)ccc1C (stereo not drawn) | -11.9% | 1.5% | -5.7 | 29.1% | ? | -3.2
Cc1ccc(CN2CC(C(=O)NNC(=O)c3ccc(F)cc3)CC2=O)cc1 (stereo not drawn) | / | -9.2% | / | 9.2% | 2.3% | /
COc1ccc(NC(=O)CCNC(=O)c2ccccc2Cl)cc1OC | 4.0% | -0.8% | -5.6 | ? | 43.8% | 4.9
COc1cccc(NC(=O)CN(C)C(C)C(=O)Nc2ccc(S(=O)(=O)N3CCCC3)cc2)c1 (stereo not drawn) | -10.1% | -0.1% | -7.1 | 4.65µM* | 9.28µM* | -1.6
CCC1=C2CC[C@H]3C(=O)N(c4ccccc4)C(=O)[C@H]3[C@H]2[C@@]2(C)C(=NCc3ccccc3)OC(=O)N2C1=O | -0.2% | -2.3% | -7.3 | ? | ? | -4.6
COc1ccccc1-c1nc(-c2ccc(Br)o2)no1 | -42.4% | 9.7% | 145.6* | ? | / | 97.0*
Cc1cc(N2C(=O)c3ccc(C(=O)Nc4ccc(CC(=O)O)cc4)cc3C2=O)no1 | 4.9% | 2.7% | -3.4 | 1.85µM* | -9.6% | -1.0
